Our source for the Potency and outcome values is PubChem BioAssay (NCATS).

Records with an inconclusive call do not appear. Entries that show only a call come without a potency. Active and inactive are the calls of the source. Calls follow the shape of the dose curve; as a rule, active = well fitted inhibition curve with a large enough effect; inconclusive = small, poorly fitted or top-dose-only effect; inactive = no such curve, though single readings can be large or run the other way.

The nature of the assay: P-glycoprotein substrates identified in KB-3-1 adenocarcinoma cell line, qHTS therapeutic library screen (AID 1346986). Also: nearly all actives have a fitted effect of over 60% in size. The following applies: KB-3-1 parental cells viability, CellTiter-Glo, 72 h; series mostly up to 44.5 µM. The procedure:
The ATP-binding cassette transporters P-glycoprotein (P-gp) is known to limit brain penetration of many chemotherapy drugs. […] We used the CellTiter-Glo viability assay to test library compounds against the parental KB-3-1 human cervical adenocarcinoma cell line and the colchicine-selected sub-line KB-8-5-11 that over-expresses P-gp. KB-8-5-11 cells were also tested in the presence of a P-gp inhibitor (tariquidar) to assess reversability of transporter-mediated resistance. Of the tested compounds, a total of 90 P-gp substrates were identified including 55 newly identified P-gp substrates. Substrates were confirmed using an orthogonal killing assay against HEK-293 cells transfected with P-gp. As exemplars, we confirmed that AT7159 (cyclin-dependent kinase inhibitor); AT9283, (Janus kinase 2/3 inhibitor); ispinesib (kinesin spindle protein inhibitor); gedatolisib (PKI-587, phosphoinositide 3-kinase/mammalian target of rampamycin inhibitor); GSK-690693 (AKT inhibitor); and KW-2478 (heat shock protein 90 inhibitor) were substrates , and direct ATPase stimulation was assessed. ABCG2 was also found to confer high levels of resistance to AT9283, GSK-690693 and gedatolisib, while ispinesib, AT7519 and KW-2478 were weaker substrates.
The HeLa derivative cell line, KB-3-1, and its colchicine-selected, P-gp-overexpressing subline, KB-8-5-11 were maintained in DMEM with 10% FCS and Pen/Strep with glutamine at 37 degree C in 5% CO2. For KB-8-5-11 cells, colchicine was added to the medium at a concentration of 100 ng/mL. HEK-293 cells transfected with empty vector (pcDNA) or vector containing human ABCB1 (MDR-19) or ABCG2 (R-5) have been described previously (Robey, Lin, Qiu, Chan & Bates, 2011) and were maintained in EMEM supplemented with 10% FCS, Pen/Strep and glutamine with 2 mg/ml G418 to select for the expression of the transporter. Cultures were confirmed to be free of mycoplasma infection using the MycoAlert Mycoplasma Detection Kit (Lonza, Walkersville, MD). For the screen, assay medium was identical to culture medium except for KB-8-5-11 where colchicine was excluded from the medium.
All cell lines were plated into 1536-well plates at 500 cells/well in 5 uL media. Compounds were then pinned in dose-response using a 1536-head pin tool (Kalypsis, San Diego, CA) and plates were incubated at 37 degree C in 5% CO2 for an additional 72 h. CellTiter-Glo reagent (Promega) was dispensed into the wells, incubated for 5 min and luminescence was read on a ViewLux instrument (Perkin-Elmer). Cytotoxic compounds were defined as those that yielded a curve class of -1.1, -1.2, -2.1, -2.2, -2.3, or -2.4, a maximum response of >50% and an AC50 of < 10 uM. Cherry-picked hits from screening analysis were tested with both the KB pair of cell lines, and the pcDNA (empty vector control) and MDR-19 (P-gp overexpressing) pair were tested, in the absence and presence of tariquidar.
A general note: Quantitative high-throughput screening tests each substance at several concentrations.
Turning to `C=C1CC23CC1(O)CCC2C1=CC2OC(=O)C(C)(C2O)C1C3C(=O)O` (stereo not given), the Potency entry was “inactive”. For `CC1(C)C(=O)C(C)(C)c2cc(C(=O)Nc3ccc(C(=O)O)cc3)ccc21`, the Potency result was “inactive”.

Regarding `C=CC1(C)C=C2C(=O)CC3C(C)(C)CCCC3(C(=O)O)C2(O)CC1` (stereo not given), the Potency result was “inactive”. Regarding `COc1cc(-c2cccc(O)c2)cc2c1OCO2`, the Potency result was “inactive”. In the case of `Cc1cc(O)cc(Oc2cc(C)c(C(=O)O)c(O)c2)c1`, the Potency result is “inactive”. The same measure, in the same setting: next, `COc1cc(/C=C/C(=O)OC2CC(C)=C(C(=O)O)/C2=C/CO[C@@H]2O[C@H](CO)[C@@H](O)[C@H](O)[C@H]2O)ccc1O` (stereo not given in full): “inactive”; `O=c1c2ccccc2nc2n1CCC2O` (stereo not given): “inactive”; `CC1CCC2C(C)(C)C(O)CCC2(C)C12Cc1c(O)cc3c(c1O2)C(N)=NC3` (stereo not given): “inactive”. For the molecule `CC(=O)O[C@@]1(C)C[C@@H](O)[C@]2(O)C=CO[C@@H](O[C@@H]3O[C@H](CO)[C@@H](O)[C@H](O)[C@H]3O)[C@@H]21`, the Potency entry is “inactive”. Same read-out and setting: next, `O=C1Nc2ccc(O)cc2O[C@H]1O[C@@H]1O[C@H](CO)[C@@H](O)[C@H](O)[C@H]1O`: “inactive”; `CC1=CCC2C(C)(CO)CCCC2(CO)C1CO` (stereo not given): “inactive”; `COc1c2c(c(C)c3c1C(=O)OC3)O[C@@]1(C)C[C@@H](O)[C@]34O[C@](OC)(CC[C@]3(C)[C@H]1C2)OC4(C)C`: “inactive”. Still for that read-out and setting: next, `C=C(C(=O)OC)C1CCC2(C)C(O[C@@H]3O[C@H](CO)[C@@H](O)[C@H](O)[C@H]3O)CC(=O)C(C)C2C1O` (stereo not given in full): “inactive”. For the molecule `COC1CC(OC2CCC3(C)C(=CCC4C3CCC3(C)C(C(C)O)CCC43O)C2)OC(C)C1OC1OC(C)C(OC2OC(COC3OC(COC4OC(CO)C(O)C(O)C4O)C(O)C(O)C3O)C(O)C(O)C2O)C(OC)C1O` (stereo not given), the outcome was “inactive [at 9.29 µM]”. Turning to `CCOc1nc2cccc(C(=O)O)c2n1Cc1ccc(-c2ccccc2-c2noc(=O)[nH]2)cc1`, the Potency result was “inactive”. On to `CC1(C)NC2N(C1=O)c1ccccc1C2(O)CC(C(=O)O)n1cnc2ccccc2c1=O` (stereo not given), for which the Potency result is “inactive”. On the same count and under the same terms, next, `NC(=O)c1cccc(-c2cc(O)cc(OC(=O)NC3CCCCC3)c2)c1`: “inactive”; `C=C1CC2[C@]3(C)C(=C(O)C(=O)[C@@]2(C)[C@]2(C(=O)OC)C(=O)C(C)OC(=O)[C@@]12C)C(C)(C)C(=O)CC3O` (stereo not given in full): “inactive”.

With `CC[C@H](/C=C/[C@@H](C)[C@H]1CC[C@H]2[C@@H]3CC=C4C[C@@H](O)CC[C@]4(C)[C@H]3CC[C@]12C)C(C)C`, the outcome was “inactive [at 5.11 µM]”. With `CC(=O)NC(CCC(=O)O)C(=O)NCCc1ccc(O)cc1` (stereo not given), the Potency result was “inactive”. Same read-out and setting: next, `CC(=O)Oc1cc2c(s1)CCN([C@H](C(=O)C1CC1)c1ccccc1F)C2`: “inactive”; `CC(=O)O[C@H]1C[C@@H]2[C@]3(CC[C@]4(C)[C@@H](C5(C)CCC(C(C)(C)O)O5)[C@@H](O)C[C@@]24C)C[C@@]32CC[C@H](O[C@@H]3OC[C@@H](O)[C@H](O)[C@H]3O)C(C)(C)[C@H]12` (stereo not given in full): “inactive”. Same read-out and setting: next, `CC(/C=C/C1(O)C(C)CC(O)CC1(C)C)OC1OC(CO)C(O)C(O)C1O` (stereo not given): “inactive”; `COc1cc(C2c3cc(O)c(OC)cc3CC(CO)C2CO)ccc1O` (stereo not given): “inactive”; `COC(=O)C1C(c2ccc(O)cc2)C(C(=O)OC)C1c1ccc(O)cc1` (stereo not given): “inactive”.

As for `COc1ccc2c(c1O)OC[C@H]1c3ccc(O)cc3O[C@@H]21`, the Potency entry was “inactive”. On the same count and under the same terms, with `O=C(NCC(=O)N1CC[C@H](NC2CCC(O)(c3ccc(-c4ncccn4)cn3)CC2)C1)c1cccc(C(F)(F)F)c1` (stereo not given in full) the entry was “inactive”; with `CNC(=O)c1ccc2cc([C@@]3(O)CCn4cncc43)ccc2c1`, “inactive”.

`C[C@@H]1O[C@@H](O[C@H]2[C@H](O[C@H]3[C@H](O[C@H]4CC[C@@]5(C)C(CC[C@]6(C)C5CC=C5[C@@H]7CC(C)(C(=O)O)C[C@@H](O)[C@]7(C)CC[C@]56C)[C@@]4(C)CO)O[C@H](C(=O)O)[C@@H](O)[C@@H]3O)O[C@H](CO)[C@H](O)[C@@H]2O)[C@H](O)[C@H](O)[C@H]1O` (stereo not given in full): the outcome is “inactive [at 9.29 µM]”. As for `Cc1onc(-c2ccccc2)c1C(=O)N[C@@H]1C(=O)N2[C@@H]1SC(C)(C)[C@@H]2C(=O)O`, the Potency result is “inactive”. On the same count and under the same terms, with `CC1=C2C(=O)O[C@@H](c3ccoc3)[C@]2(C)CCC1` the entry was “inactive”; with `CC1(C)CCC(C)(C)c2cc([C@@H](O)C(=O)Nc3ccc(C(=O)O)cc3F)ccc21`, “inactive”; with `CC(=O)OC1C=C(C(=O)O)C2(CO)CCC(C)C(C)(CCc3ccoc3)C2C1` (stereo not given), “inactive”. For the molecule `COC(=O)CC1(O)C(=O)Nc2ccccc21` (stereo not given), the Potency entry was “inactive”.

`C=C1CC[C@H]2[C@@H](/C=C(\C)C(=O)[C@@]3(OC(C)=O)C[C@H](C)[C@H](OC(C)=O)[C@@H]3[C@H]1OC(C)=O)C2(C)C`: the Potency result was “inactive”.

For `CC1=C2C=C(CO)C(CO)CCC2(C)CCC1=O` (stereo not given), the Potency result is “inactive”. On the same count and under the same terms, with `CC(=O)OCCC(C)CCC1C(C)(O)CCC2C(C)(C)CCCC21C` (stereo not given) the entry was “inactive”. On the same count and under the same terms, next, `C=CCc1ccc(O[C@@H]2O[C@H](CO)[C@@H](O)[C@H](O)[C@H]2O)c(OC)c1`: “inactive”.

Consider `C[C@@H]1O[C@@H](O[C@H]2[C@H](OC(=O)C34CCC5(C)C(=CCC6C7(C)CC(O)C(O[C@@H]8O[C@H](C(=O)O)[C@@H](O)[C@H](O)[C@H]8O)C(C)(C(=O)O)C7CCC65C)C3CC(C)(C)CC4O)O[C@H](C)[C@@H](O)[C@@H]2O)[C@H](O)[C@@H](O[C@@H]2OC[C@](O)(CO)[C@H]2O[C@@H]2O[C@H](CO)[C@@H](O)[C@H](O)[C@H]2O)[C@H]1O` (stereo not given in full), for which the outcome is “inactive [at 9.29 µM]”. Take `C/C=C1/[C@H](O[C@@H]2O[C@H](CO)[C@@H](O)[C@H](O)[C@H]2O)OC=C(C(=O)OC)[C@H]1CC(=O)O[C@@H]1O[C@H](CO)[C@@H](O)[C@H](O)[C@H]1O`: the Potency result was “inactive”.
